# Experimental data from PubChem BioAssay.
# A number with no mark means an inactive call. Records with an inconclusive call do not appear. Activity calls are given as the source filed them.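 How the source made its calls, unless noted: active means normalized viability below 100% at a tested concentration; inactive means the rest.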
# Experiments:
# [1] = growth inhibition of DIPG glioma cells, dose response, cell-based, SU-DIPG-XVII, MIPE5.0, CellTiter-Glo, qHTS (AID 1347060; cut-off not given, nearly all actives have AC50 up to about 26 µM;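 further: cells exposed to compound for 48 hours before viability readout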); settings: SU-DIPG-XVII viability, CellTiter-Glo ATP luminescence
# [2] = growth inhibition of DIPG glioma cells, dose response, cell-based, JHH-DIPG-1, MIPE4.0, CellTiter-Glo, qHTS (AID 1347062; cut-off not given, nearly all actives have AC50 up to about 27 µM;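 further: cells exposed to compound for two days before readout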); settings: JHH-DIPG-1 viability, CellTiter-Glo ATP luminescence
# [3] = growth inhibition of DIPG glioma cells, dose response, cell-based, SU-DIPG-IV, MIPE4.0, CellTiter-Glo, qHTS (AID 1347063; cut-off not given, nearly all actives have AC50 up to about 30 µM;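 further: compound exposure lasted 48 hours before the viability readout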); settings: SU-DIPG-IV viability, CellTiter-Glo ATP luminescence
# [4] = growth inhibition of DIPG glioma cells, dose response, cell-based, SU-DIPG-XIII, MIPE5.0, CellTiter-Glo, qHTS (AID 1347064; cut-off not given, nearly all actives have AC50 up to about 23 µM;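 further: cells exposed to compound for 48 hours before the viability read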); settings: SU-DIPG-XIII viability, CellTiter-Glo ATP luminescence
# [5] = viability loss in pontine glioma line – cell-based, SU-DIPG-XXV, MIPE5.0, CellTiter-Glo, qHTS, dose response (AID 1347065; cut-off not given, nearly all actives have AC50 up to about 26 µM;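 further: cells exposed to compound for 48 hours before ATP readout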); settings: CellTiter-Glo ATP luminescence
# [6] = JHH-DIPG-1 glioma cell viability, MIPE5.0 library, CellTiter-Glo luminescence, qHTS (AID 1347067; cut-off not given, nearly all actives have AC50 up to about 26 µM;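 further: cells exposed to compound for 48 hours before readout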); settings: JHH-DIPG-1 glioma viability, CellTiter-Glo ATP luminescence
# [7] = SU-DIPG-XXV glioma cell viability, MIPE5.0 library, qHTS (AID 1347068; cut-off not given, nearly all actives have IC50 up to about 30 µM;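 further: cells exposed to compound for 48 hours before viability readout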)
# [8] = ovarian cancer cell viability with rucaparib, profiling panel, oncology-focused library, rucaparib conditional (AID 1508598); settings: patient-derived ovarian cancer cells, CellTiter-Glo viability, 144 h, active compounds read low
structure (smiles),measurement,setting,value
COc1cc(OC)c(/C=C/S(=O)(=O)Cc2ccc(OC)c(NCC(=O)O)c2)c(OC)c1,AC50,[1],93.4 nM (active)
same,AC50,[2],935 nM (active)
same,AC50,[3],26.4 nM (active)
same,AC50,[4],295 nM (active)
same,AC50,[5],118 nM (active)
same,AC50,[6],118 nM (active)
same,IC50,[7],66.1 nM (active)
same,viability,"[8]; at 0.000305 µM, OCI-C5x cells, with rucaparib 10 µM, 100% = cells with rucaparib alone",110%
same,viability,"[8]; at 0.000305 µM, OCI-C5x cells, without rucaparib",120%
same,viability,"[8]; at 0.000305 µM, OCI-P5x cells, with rucaparib 20 µM, 100% = cells with rucaparib alone",106%
same,viability,"[8]; at 0.000305 µM, OCI-P5x cells, without rucaparib",75.1% (active)
same,viability,"[8]; at 0.00122 µM, OCI-C5x cells, with rucaparib 10 µM, 100% = cells with rucaparib alone",114%
same,viability,"[8]; at 0.00122 µM, OCI-C5x cells, without rucaparib",111%
same,viability,"[8]; at 0.00122 µM, OCI-P5x cells, with rucaparib 20 µM, 100% = cells with rucaparib alone",102%
same,viability,"[8]; at 0.00122 µM, OCI-P5x cells, without rucaparib",104%
same,viability,"[8]; at 0.00488 µM, OCI-C5x cells, with rucaparib 10 µM, 100% = cells with rucaparib alone",107%
same,viability,"[8]; at 0.00488 µM, OCI-C5x cells, without rucaparib",115%
same,viability,"[8]; at 0.00488 µM, OCI-P5x cells, with rucaparib 20 µM, 100% = cells with rucaparib alone",103%
same,viability,"[8]; at 0.00488 µM, OCI-P5x cells, without rucaparib",101%
same,viability,"[8]; at 0.0195 µM, OCI-C5x cells, with rucaparib 10 µM, 100% = cells with rucaparib alone",91.1% (active)
same,viability,"[8]; at 0.0195 µM, OCI-C5x cells, without rucaparib",88% (active)
same,viability,"[8]; at 0.0195 µM, OCI-P5x cells, with rucaparib 20 µM, 100% = cells with rucaparib alone",94.8% (active)
same,viability,"[8]; at 0.0195 µM, OCI-P5x cells, without rucaparib",61.6% (active)
same,viability,"[8]; at 0.0781 µM, OCI-C5x cells, with rucaparib 10 µM, 100% = cells with rucaparib alone",53.4% (active)
same,viability,"[8]; at 0.0781 µM, OCI-C5x cells, without rucaparib",45% (active)
same,viability,"[8]; at 0.0781 µM, OCI-P5x cells, with rucaparib 20 µM, 100% = cells with rucaparib alone",73.5% (active)
same,viability,"[8]; at 0.0781 µM, OCI-P5x cells, without rucaparib",23.1% (active)
same,viability,"[8]; at 0.313 µM, OCI-C5x cells, with rucaparib 10 µM, 100% = cells with rucaparib alone",50.7% (active)
same,viability,"[8]; at 0.313 µM, OCI-C5x cells, without rucaparib",35.9% (active)
same,viability,"[8]; at 0.313 µM, OCI-P5x cells, with rucaparib 20 µM, 100% = cells with rucaparib alone",56.6% (active)
same,viability,"[8]; at 0.313 µM, OCI-P5x cells, without rucaparib",20.6% (active)
same,viability,"[8]; at 1.25 µM, OCI-C5x cells, with rucaparib 10 µM, 100% = cells with rucaparib alone",37.8% (active)
same,viability,"[8]; at 1.25 µM, OCI-C5x cells, without rucaparib",32.9% (active)
same,viability,"[8]; at 1.25 µM, OCI-P5x cells, with rucaparib 20 µM, 100% = cells with rucaparib alone",54.9% (active)
same,viability,"[8]; at 1.25 µM, OCI-P5x cells, without rucaparib",14.5% (active)
same,viability,"[8]; at 5 µM, OCI-C5x cells, with rucaparib 10 µM, 100% = cells with rucaparib alone",36.1% (active)
same,viability,"[8]; at 5 µM, OCI-C5x cells, without rucaparib",29% (active)
same,viability,"[8]; at 5 µM, OCI-P5x cells, with rucaparib 20 µM, 100% = cells with rucaparib alone",52% (active)
same,viability,"[8]; at 5 µM, OCI-P5x cells, without rucaparib",12.1% (active)
